Screening results deposited in PubChem by several laboratories.
Most compounds without a hit are left out; they make up all but 1.5% or so of the library.
Insulin prom inh = TRM-6 insulin promoter activity inhibition. TRM-6 cells (human fetal islet line), insulin promoter-eGFP reporter, imaging; reporter expression induced with tamoxifen. inhibition, % at 2 µM. 130,000 tested, 0.9% active. AID 1273;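 active = inhibition above the mean plus 3 SD, with well images judged a real hit on visual review, cut at about 60% in these data, passing the limit was not always enough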
S1P4 ag = activates the human S1P4 receptor; O95977; S1P4-expressing cell line, agonist reporter assay; activation, % at 4.98 µM; 220,000 tested, 0.35% active; in the data active = activation above about 11%;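 also: 0% = DMSO vehicle and 100% = reference agonist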
Target sequence (O95977 whole entry, looked up): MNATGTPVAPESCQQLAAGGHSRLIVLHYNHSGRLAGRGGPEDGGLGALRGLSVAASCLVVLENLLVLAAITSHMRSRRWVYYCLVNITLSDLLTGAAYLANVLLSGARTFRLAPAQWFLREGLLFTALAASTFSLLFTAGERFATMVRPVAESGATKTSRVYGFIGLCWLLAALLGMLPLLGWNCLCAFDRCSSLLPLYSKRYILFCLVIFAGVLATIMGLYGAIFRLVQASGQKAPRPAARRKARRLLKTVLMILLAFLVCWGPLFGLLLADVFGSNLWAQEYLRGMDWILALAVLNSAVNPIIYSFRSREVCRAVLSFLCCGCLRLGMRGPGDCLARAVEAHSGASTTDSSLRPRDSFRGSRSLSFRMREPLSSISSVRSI
S1P3 antagonist = antagonists of human S1P3 receptor; CHO S1P3 NFAT-BLA reporter, FRET fluorescence, antagonist mode; AID 485; inhibition, % at 4.98 µM; 170,000 tested, 0.27% active; Q99500;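 active = inhibition above the plate cutoff, the mean inhibition of test wells on that plate plus 3 SD, cut at about 28% in these data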;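 also: cells challenged with S1P at its EC80 of 0.8 µM; blue over green emission ratio from cleaved BLA substrate after 4 h stimulation; 0% = S1P-stimulated wells and 100% = unstimulated DMSO-only wells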
Ins promoter up = MIN6 insulin promoter up-regulation. MIN6 insulin promoter-GFP reporter, high-content imaging; active compounds read high. z-score at 5 µM. 190,000 tested, 0.3% active;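 active = z-score above 3 at 5 µM with at least 500 cells counted in the well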
Hsp70 activator = Hsp70 transcriptional activation, primary screen | activation, % at 10 µM | 200,000 tested, 0.04% active | HeLa Hsp70 promoter luciferase reporter, luminescence; scaled: vehicle 0, proteasome-inhibitor control 100%;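 active = activation above the mean across all tested compounds plus 3 SD, cutoff set per campaign, cut at about 5.5% in these data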;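 also: 100% = MG132 at 30 µM as the positive control and 0% = DMSO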
S1P4 antagonist = antagonists of human S1P4 receptor; S1P4-expressing cells, antagonist mode, reporter read-out; O95977; 220,000 tested, 0.26% active; inhibition, % at 4.98 µM; AID 1510; in the data active = inhibition above about 29%;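 also: 0% = wells stimulated with agonist and 100% = vehicle wells without agonist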
An asterisk follows results filed as active; i = inactive; x = no result given.

SMILES	Insulin prom inh	S1P4 ag	S1P3 antagonist	Ins promoter up	Hsp70 activator	S1P4 antagonist
CCOC(=O)N1CCN(C(=O)CSc2ccc(-c3ccncc3)nn2)CC1	75*	2	-12	-1.1	0	-8
Nc1nnc(N2CCCCC2)s1	22	-2	-18	x	0	1
Cc1csc(C(C#N)C(=O)c2cc3ccccc3o2)n1 (stereo not given)	-27	1	x	2.5	0	7
COc1ccc(NC(=O)c2onc(C)c2Cl)cc1	x	0	-6	0.47	x	-1
O=C(Nc1cccs1)Nc1ccc(Br)cc1F	70*	1	2	0.91	0	-9
Cc1ccc(C(=O)Nc2cc(C(F)(F)F)ccc2N2CCCCC2)cc1[N+](=O)[O-]	-11	0	x	-0.16	0	-16
c1ccc2[nH]c(-c3cscn3)nc2c1	67*	1	9	x	0	-4
COC(=O)c1ccc(NC(=S)N2CCN(Cc3ccccc3OC)CC2)cc1	x	-1	-4	-1.2	0	-1
CCC(C)/C(C)=N/NC(=O)c1ccc(CSc2nc3ccccc3s2)cc1 (stereo not given)	100*	1	-5	0.23	0	-10
S=C(NCc1ccncc1)Nc1cccc(Cl)c1	16	0	2	-0.19	0	-11
CCCC(c1nnnn1Cc1ccco1)N1CCN(c2cc(Cl)ccc2C)CC1 (stereo not given)	x	-1	60*	x	0	9
COCCn1c(=NC(=O)c2cc(-c3cccs3)nc3ccccc23)sc2cc(S(N)(=O)=O)ccc21	-32	-2	12	-2.1	0	-24
CCOC(=O)c1[nH]c2ccccc2c1NC(=O)CC	x	0	55*	-0.08	0	-11
CCOCCCNS(=O)(=O)c1ccc(NC(=O)CN2C(=O)c3ccccc3C2=O)cc1	0	1	-10	0.76	0	-21
CC1C/C(=C\c2cccnc2)C(=O)/C(=C/c2cccnc2)C1 (stereo not given)	-8	-2	1	-1.6	110*	4
FC(F)(F)c1cccc(NC(=S)Nc2cccc(NC(=S)Nc3cccc(C(F)(F)F)c3)n2)c1	x	3	6	-1.1	x	-20
Cc1cccc(C)c1NC(=O)C1(N(Cc2ccco2)C(=O)CC2NC(=O)NC2=O)CCCC1 (stereo not given)	-16	1	x	-0.25	-1	-14
c1ccc(-c2cn3nc(-c4ccccc4)c(-c4ccccc4)nc3n2)cc1	-45	2	x	3	0	-10
Cc1ccccc1CC1S/C(=N/N=C/c2ccco2)NC1=O (stereo not given)	x	0	6	x	x	3
Nc1ccc(-c2nc3nc(N)nc(N)c3nc2-c2ccc(N)cc2)cc1	x	0	-7	4.9*	x	-6
Cc1nn2c(NC(C)C)c3c(nc2c1-c1ccccc1)CCC3	x	1	4	-1.4	x	0
CCOC(=O)COc1cccc2c(=O)n(CC(=O)NCc3ccccc3)ccc12	x	1	17	0.13	x	27
Cc1c(C(=O)NCc2cccnc2)oc2c1C(=O)CC(C)(C)C2	79*	-1	2	0	0	1
CC(C)CCN(CCC(C)C)C/C(O)=C(\C#N)c1nc(-c2ccccc2)cs1	-30	1	x	0.36	1	11
CCN1CCc2c(sc(NC(=O)Nc3ccc(Cl)c(Cl)c3)c2C(N)=O)C1	-208	0	29*	x	0	-7
SMILES	Insulin prom inh	S1P4 ag	S1P3 antagonist	Ins promoter up	Hsp70 activator	S1P4 antagonist
CCN(CC)c1ccc(/C=C2\CCC(/C=C(\C#N)C(=O)Nc3ccccc3F)=C2N2CCOCC2)cc1	i	0	-10	0.38	0	-9
NCC12CC3CC(C1)CC(CN)(C3)C2	x	0	3	3.1*	0	13
Cc1ccc(NC(=O)/C=C/c2ccc([N+](=O)[O-])s2)cc1	-270	2	-10	17*	0	-17
CC(C)C(=O)Nc1ccc2c(c1)nc1n2CCSC1	76*	0	-2	0.55	0	-14
CCCNc1nc2c(c(=O)n(C)c(=O)n2C)n1Cc1ccc(F)cc1	x	1	85*	-2	0	-15
C=C(C)C1CC=C(C)/C(=N/NC(=O)c2ccc(NC(=O)CCC)cc2)C1 (stereo not given)	83*	-2	x	0.45	0	0
CC(CCc1ccccc1)NC(=O)CN1CCSc2ccccc21 (stereo not given)	x	2	-8	1.3	0	6
C/C(=N\NC(=O)c1cccc(N/N=C(\C)c2ccco2)c1)c1ccco1	82*	0	-14	-0.46	0	-9
Cc1ccc(CNC(=O)c2ccc(-n3cccc3)cc2)cc1	100*	-2	-24	0.1	0	-3
Cc1cc(/C=C2\SC(=S)NC2=O)c(C)n1-c1ccc(O)cc1	x	0	8	3.7*	x	2
Cc1ccc(-c2cc(N)n(-c3ccccc3)n2)cc1	19	-1	x	5.3*	0	-12
COc1ccc(/C=N/n2c(N)nc3ccccc32)cc1OC	75*	1	16	-0.25	0	0
CCOC(=O)c1cc2c(=O)n3ccccc3nc2n(CC2CCCO2)c1=NC(C)=O (stereo not given)	24	18*	x	-0.72	0	-23
CCOC(=O)CS(=O)(=O)c1nc(-c2ccc(F)cc2)cc(C(F)(F)F)n1	x	-1	10	-0.07	0	2
Cc1ccc(N=Nc2c(C)[nH][nH]c2=O)c(C)c1	73*	-3	x	0.01	0	-10
O=[N+]([O-])c1cc(Cl)cc(C2=NCCN2)c1	79*	0	x	0.61	0	-6
CN(c1nnc(N)s1)C1CCCCC1	35	1	95*	0.14	0	-3
Cc1ccccc1NS(=O)(=O)c1ccc(F)cc1	38	1	-13	-0.5	0	-21
Cc1ccc(C(C)C)c(OCc2nn(CC(=O)c3ccc(Cl)cc3)c3[n+]2CCCCC3)c1	x	-1	-8	-4.3	0	0
COc1ccccc1N1CCN(C(=O)c2n[nH]c3ccccc23)CC1	75*	2	-3	-0.95	0	-4
CCCCCOC(=O)CC(C(=O)OCCCCC)N1CCCCC1 (stereo not given)	60	0	x	-0.87	0	-4
COc1ccc(C2/C=C\CN(S(=O)(=O)c3cccc4cccnc34)CC(=O)N2Cc2ccc(F)cc2)cc1 (stereo not given)	x	x	x	7.5*	x	x
Nc1ccc2c(c1)Cc1cc([N+](=O)[O-])ccc1-2	x	0	52*	x	0	20
Cc1cccc(CSCCNC(=O)c2ccc(N(C)S(=O)(=O)c3ccccc3)cc2)c1	-38	2	x	0	1	4
CC1=C(C#N)C(/C=N/OCc2ccc(Cl)cc2)CC(=O)N1 (stereo not given)	83*	2	-11	0.11	0	-33
CCOc1cc(-n2nc(C)c(C#N)c2N)nc(SC)n1	76*	-1	x	x	0	-15
CC(NC(=O)C12CC3CC(CC(C3)C1)C2)C(=O)N/N=C/C1=C(N2CCOCC2)C(=C\c2cccc([N+](=O)[O-])c2)/CC1 (stereo not given)	50	-1	10	-0.12	0	-7
